# Laboratory results published in the supplement of paper PMC8728848.
# Many of the other results were omitted from the sample, so the strongest signals are more common in it than they were.
# B1: Vd2LysM (Verticillium dahliae) (protein)
# chain: YRRTCSHTGKGEGWYIIRRGDNFNAVAADFCTSTNVLTEWNHISTITDNMVNTKIKVPCRWNAGKQRDCLKDQKSSNGWYHIVSGDELKDIAYDFCTTSGSLAGMNGISNPDYIKANTDIVVPCSWN
# Experiments:
# Experiment in all cases: glycan array binding signal (z-score within array); higher = stronger binding
# Settings in all cases: glycan notation: IUPAC condensed, linker removed
# [1] = molecular target: Fuc(a1-2)Gal(b1-3)GalNAc(a1-3)[Fuc(a1-2)]Gal(b1-4)Glc
# Outline: (§1)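 The Consortium for Functional Glycomics database supplied 3228 glycan arrays, of which those lacking an available protein sequence were dropped. The binding signal, a within-array Z-score, was averaged across arrays of the same protein sequence and across linkers. Negative scores can be read as non-binding.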
# [2] = molecular target: Fuc(a1-2)Gal(b1-3)GlcNAc
# Outline: as §1
# [3] = molecular target: Fuc(a1-2)Gal(b1-3)GlcNAc(b1-3)GalNAc
# Outline: as §1
# [4] = molecular target: Fuc(a1-2)Gal(b1-4)GlcNAc(b1-3)Gal(b1-4)GlcNAc
# Outline: as §1
# [5] = molecular target: Fuc(a1-2)Gal(b1-4)[Fuc(a1-3)]GlcNAc(b1-2)[Fuc(a1-2)Gal(b1-4)[Fuc(a1-3)]GlcNAc(b1-4)]Man(a1-3)[Fuc(a1-2)Gal(b1-4)[Fuc(a1-3)]GlcNAc(b1-2)Man(a1-6)]Man(b1-4)GlcNAc(b1-4)GlcNAc
# Outline: as §1
# [6] = molecular target: Fuc(a1-2)[Gal(a1-3)]Gal(b1-4)GlcNAc(b1-2)Man(a1-3)[Fuc(a1-2)[Gal(a1-3)]Gal(b1-4)GlcNAc(b1-2)Man(a1-6)]Man(b1-4)GlcNAc(b1-4)GlcNAc
# Outline: as §1
# [7] = molecular target: Fuc(a1-2)[GalNAc(a1-3)]Gal(b1-4)[Fuc(a1-3)]GlcNAc(b1-3)GalNAc
# Outline: as §1
# [8] = molecular target: Fuc(a1-3)[Gal3S(b1-4)]GlcNAc
# Outline: as §1
# [9] = molecular target: Gal(a1-3)Gal(b1-3)GlcNAc(b1-2)Man
# Outline: as §1
# [10] = molecular target: Gal(a1-3)Gal(b1-4)GlcNAc
# Outline: as §1
# [11] = molecular target: Gal(a1-3)Gal(b1-4)GlcNAc(b1-2)Man(a1-3)[Gal(a1-3)Gal(b1-4)GlcNAc(b1-2)Man(a1-6)]Man(b1-4)GlcNAc(b1-4)GlcNAc
# Outline: as §1
# [12] = molecular target: Gal(b1-3)GlcNAc
# Outline: as §1
# [13] = molecular target: Gal(b1-3)GlcNAc(b1-3)Gal(b1-3)GlcNAc
# Outline: as §1
# [14] = molecular target: Gal(b1-3)GlcNAc(b1-3)Gal(b1-4)GlcNAc(b1-2)Man(a1-3)[Gal(b1-3)GlcNAc(b1-3)Gal(b1-4)GlcNAc(b1-2)Man(a1-6)]Man(b1-4)GlcNAc(b1-4)GlcNAc
# Outline: as §1
# [15] = molecular target: Gal(b1-3)GlcNAc(b1-3)Gal(b1-4)GlcNAc(b1-2)[Gal(b1-3)GlcNAc(b1-3)Gal(b1-4)GlcNAc(b1-6)]Man(a1-6)[Gal(b1-3)GlcNAc(b1-3)Gal(b1-4)GlcNAc(b1-2)Man(a1-3)]Man(b1-4)GlcNAc(b1-4)[Fuc(a1-6)]GlcNAc
# Outline: as §1
# [16] = molecular target: Gal(b1-3)GlcNAc(b1-3)Gal(b1-4)GlcNAc(b1-3)Gal(b1-4)GlcNAc(b1-2)[Gal(b1-3)GlcNAc(b1-3)Gal(b1-4)GlcNAc(b1-3)Gal(b1-4)GlcNAc(b1-6)]Man(a1-6)[Gal(b1-3)GlcNAc(b1-3)Gal(b1-4)GlcNAc(b1-3)Gal(b1-4)GlcNAc(b1-2)Man(a1-3)]Man(b1-4)GlcNAc(b1-4)[Fuc(a1-6)]GlcNAc
# Outline: as §1
# [17] = molecular target: Gal(b1-3)[Fuc(a1-4)]GlcNAc(b1-2)Man(a1-3)[Gal(b1-3)[Fuc(a1-4)]GlcNAc(b1-2)Man(a1-6)]Man(b1-4)GlcNAc(b1-4)[Fuc(a1-6)]GlcNAc
# Outline: as §1
# [18] = molecular target: Gal(b1-4)Glc
# Outline: as §1
# [19] = molecular target: Gal(b1-4)GlcNAc(b1-2)Man(a1-3)[Gal(b1-4)GlcNAc(b1-2)Man(a1-6)]Man(b1-4)GlcNAc(b1-4)GlcNAc
# Outline: as §1
# [20] = molecular target: Gal(b1-4)GlcNAc(b1-3)Gal(b1-3)GalNAc
# Outline: as §1
# [21] = molecular target: Gal(b1-4)GlcNAc(b1-3)Gal(b1-4)GlcNAc(b1-2)[Gal(b1-4)GlcNAc(b1-3)Gal(b1-4)GlcNAc(b1-6)]Man(a1-6)[Gal(b1-4)GlcNAc(b1-3)Gal(b1-4)GlcNAc(b1-2)Man(a1-3)]Man(b1-4)GlcNAc(b1-4)[Fuc(a1-6)]GlcNAc
# Outline: as §1
# [22] = molecular target: Gal3S(b1-3)GalNAc
# Outline: as §1
# [23] = molecular target: GalNAc(a1-3)GalNAc(b1-3)Gal(a1-4)Gal(b1-4)GlcNAc
# Outline: as §1
# [24] = molecular target: Glc(b1-6)Glc
# Outline: as §1
# [25] = molecular target: GlcNAc(b1-2)[GlcNAc(b1-4)]Man(a1-3)[GlcNAc(b1-4)][GlcNAc(b1-2)Man(a1-6)]Man(b1-4)GlcNAc(b1-4)GlcNAc
# Outline: as §1
# [26] = molecular target: GlcNAc(b1-2)[GlcNAc(b1-4)]Man(a1-3)[GlcNAc(b1-4)][GlcNAc(b1-2)[GlcNAc(b1-6)]Man(a1-6)]Man(b1-4)GlcNAc(b1-4)[Fuc(a1-6)]GlcNAc
# Outline: as §1
# [27] = molecular target: GlcNAc(b1-3)Gal(b1-4)GlcNAc(b1-2)[GlcNAc(b1-3)Gal(b1-4)GlcNAc(b1-6)]Man(a1-6)[GlcNAc(b1-3)Gal(b1-4)GlcNAc(b1-2)Man(a1-3)]Man(b1-4)GlcNAc(b1-4)GlcNAc
# Outline: as §1
# [28] = molecular target: GlcNAc(b1-3)Gal(b1-4)GlcNAc(b1-3)GalNAc
# Outline: as §1
# [29] = molecular target: GlcNAc(b1-4)Gal(b1-4)GlcNAc
# Outline: as §1
# [30] = molecular target: GlcNAc(b1-4)GlcNAc(b1-4)GlcNAc(b1-4)GlcNAc(b1-4)GlcNAc
# Outline: as §1
# [31] = molecular target: GlcNAc(b1-4)GlcNAc(b1-4)GlcNAc(b1-4)GlcNAc(b1-4)GlcNAc(b1-4)GlcNAc
# Outline: as §1
# [32] = molecular target: Kdn(a2-3)Gal(b1-3)GalNAc
# Outline: as §1
# [33] = molecular target: Man(a1-2)Man(a1-3)[Man(a1-2)Man(a1-6)]Man(a1-6)[Man(a1-2)Man(a1-2)Man(a1-3)]Man(b1-4)GlcNAc(b1-4)GlcNAc
# Outline: as §1
# [34] = molecular target: MurNAc(b1-4)GlcNAc
# Outline: as §1
# [35] = molecular target: Neu5Ac(a2-3)Gal(b1-4)Glc
# Outline: as §1
# [36] = molecular target: Neu5Ac(a2-3)Gal(b1-4)GlcNAc(b1-2)Man
# Outline: as §1
# [37] = molecular target: Neu5Ac(a2-3)Gal(b1-4)GlcNAc(b1-2)Man(a1-3)[Neu5Ac(a2-3)Gal(b1-4)GlcNAc(b1-2)Man(a1-6)]Man(b1-4)GlcNAc(b1-4)[Fuc(a1-6)]GlcNAc
# Outline: as §1
# [38] = molecular target: Neu5Ac(a2-3)Gal(b1-4)GlcNAc(b1-3)Gal
# Outline: as §1
# [39] = molecular target: Neu5Ac(a2-3)Gal(b1-4)GlcNAc(b1-3)Gal(b1-4)GlcNAc(b1-3)Gal(b1-4)GlcNAc(b1-2)Man(a1-3)[Neu5Ac(a2-3)Gal(b1-4)GlcNAc(b1-3)Gal(b1-4)GlcNAc(b1-3)Gal(b1-4)GlcNAc(b1-2)Man(a1-6)]GalNAc
# Outline: as §1
# [40] = molecular target: Neu5Ac(a2-3)Gal(b1-4)GlcNAc(b1-3)Gal(b1-4)[Fuc(a1-3)]GlcNAc
# Outline: as §1
# [41] = molecular target: Neu5Ac(a2-3)Gal(b1-4)[Fuc(a1-3)]GlcNAc(b1-3)Gal(b1-4)GlcNAc
# Outline: as §1
# [42] = molecular target: Neu5Ac(a2-3)GalNAc
# Outline: as §1
# [43] = molecular target: Neu5Ac(a2-6)Gal(b1-4)GlcNAc(b1-2)Man(a1-3)[GlcNAc(b1-4)][Neu5Ac(a2-6)Gal(b1-4)GlcNAc(b1-2)Man(a1-6)]Man(b1-4)GlcNAc(b1-4)GlcNAc
# Outline: as §1
# [44] = molecular target: Neu5Ac(a2-6)Gal(b1-4)GlcNAc(b1-2)Man(a1-3)[Man(a1-6)]Man(b1-4)GlcNAc(b1-4)GlcNAc
# Outline: as §1
# [45] = molecular target: Neu5Ac(a2-6)GlcNAc(b1-4)GlcNAc
# Outline: as §1
# [46] = molecular target: Neu5Ac(a2-8)Neu5Ac(a2-3)[Gal(b1-3)GalNAc(b1-4)]Gal(b1-4)Glc
# Outline: as §1
# [47] = molecular target: Neu5Ac(a2-8)Neu5Ac(a2-8)Neu5Ac(a2-8)Neu5Ac(a2-3)[GalNAc(b1-4)]Gal(b1-4)Glc
# Outline: as §1
# [48] = molecular target: Neu5Ac(b2-6)Gal(b1-4)GlcNAc
# Outline: as §1
# [49] = molecular target: Neu5Gc(a2-6)Gal(b1-4)GlcNAc
# Outline: as §1
# [50] = molecular target: Neu5Gc(a2-8)Neu5Gc(a2-3)Gal(b1-4)GlcNAc
# Outline: as §1
# [51] = molecular target: Neu5Gc(a2-8)Neu5Gc(a2-3)Gal(b1-4)GlcNAc(b1-3)Gal(b1-4)GlcNAc
# Outline: as §1
binder,measurement,setting,value
B1,glycan array binding signal (z-score),[1],2.91
same,glycan array binding signal (z-score),[2],0.299
same,glycan array binding signal (z-score),[3],-0.965
same,glycan array binding signal (z-score),[4],0.247
same,glycan array binding signal (z-score),[5],0.533
same,glycan array binding signal (z-score),[6],-0.126
same,glycan array binding signal (z-score),[7],-0.592
same,glycan array binding signal (z-score),[8],0.699
same,glycan array binding signal (z-score),[9],0.43
same,glycan array binding signal (z-score),[10],-0.365
same,glycan array binding signal (z-score),[11],-1.06
same,glycan array binding signal (z-score),[12],-0.257
same,glycan array binding signal (z-score),[13],0.452
same,glycan array binding signal (z-score),[14],0.151
same,glycan array binding signal (z-score),[15],6.69
same,glycan array binding signal (z-score),[16],2.23
same,glycan array binding signal (z-score),[17],-0.543
same,glycan array binding signal (z-score),[18],0.73
same,glycan array binding signal (z-score),[19],-0.349
same,glycan array binding signal (z-score),[20],0.984
same,glycan array binding signal (z-score),[21],2.2
same,glycan array binding signal (z-score),[22],-0.656
same,glycan array binding signal (z-score),[23],-0.212
same,glycan array binding signal (z-score),[24],-1.15
same,glycan array binding signal (z-score),[25],2.82
same,glycan array binding signal (z-score),[26],3.56
same,glycan array binding signal (z-score),[27],0.741
same,glycan array binding signal (z-score),[28],-1.11
same,glycan array binding signal (z-score),[29],-1.44
same,glycan array binding signal (z-score),[30],8.56
same,glycan array binding signal (z-score),[31],4.42
same,glycan array binding signal (z-score),[32],1.25
same,glycan array binding signal (z-score),[33],2.21
same,glycan array binding signal (z-score),[34],-0.26
same,glycan array binding signal (z-score),[35],0.49
same,glycan array binding signal (z-score),[36],-0.481
same,glycan array binding signal (z-score),[37],1.14
same,glycan array binding signal (z-score),[38],-0.599
same,glycan array binding signal (z-score),[39],2.35
same,glycan array binding signal (z-score),[40],-0.732
same,glycan array binding signal (z-score),[41],-0.125
same,glycan array binding signal (z-score),[42],0.096
same,glycan array binding signal (z-score),[43],-0.761
same,glycan array binding signal (z-score),[44],-0.322
same,glycan array binding signal (z-score),[45],0.619
same,glycan array binding signal (z-score),[46],0.198
same,glycan array binding signal (z-score),[47],1.71
same,glycan array binding signal (z-score),[48],0.512
same,glycan array binding signal (z-score),[49],0.437
same,glycan array binding signal (z-score),[50],2.17
same,glycan array binding signal (z-score),[51],0.317
